From PubChem BioAssay
Wnt bcat act: Wnt/beta-catenin pathway activators, primary screen, cell-based, plate reader, single point; Wnt/beta-catenin reporter cell assay, activator; activation, % at 9.35 µM; 1.2% of 300,000 active; AID 743398, 2014; in the data active = activation above about 30%, passing the limit was not always enough; inconclusive = no clear call, values can overlap the other calls;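 note: 0% = neutral control wells and 100% = positive control wells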
C2C12 statin: suppressors of statin myotoxicity in C2C12 myotubes, primary screen, cell-based, single point, plate reader | AID 602340, 2012 | 0.78% of 330,000 active | C2C12 myotubes + simvastatin, ATP luminescence, 48 h; scaled: DMSO 0, geranylgeraniol control 100 | rescue of ATP level, % at 7.49 µM;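 active = mean ATP rescue above about 67%, or every replicate alone reaching that limit, limit read from the data, passing the limit was not always enough; inconclusive = no clear call, values can overlap the other calls; inactive = mean under the limit and some replicate under it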;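 note: myotubes were challenged with 10 µM simvastatin during compound exposure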
MITF TRPM1 HTS: activators of MITF-driven TRPM1 promoter reporter, primary screen, cell-based, SK-MEL-5, luciferase, single point; SK-MEL-5 TRPM1-promoter luciferase, 24 h; % of positive control, neutral wells = 0; activation, % at 12.5 µM; 0.75% of 300,000 active; AID 588334, 2011;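 active = mean activation of at least 80% with every replicate also reaching 80%; inconclusive = mean reaches 80% but some replicate falls short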;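 note: 0% = neutral control wells and 100% = parthenolide positive control wells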
esBAF inh: Bmi1 luciferase reporter increase in mESCs, primary screen, esBAF inhibitor project, mouse ES cells, Bmi1 luciferase knock-in, single point | reporter increase, % at 12.5 µM | AID 602393, 2012 | 24 h; 100% = twice the neutral-well signal | 2% of 350,000 active; in the data active = activation above about 40%; inconclusive = no clear call, values can overlap the other calls;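 note: 0% = median of the plate's neutral control wells and 100% = double that signal; a rise in the Bmi1 reporter signal indicates esBAF inhibition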
Rtt109 HAT inh: inhibitors of C. albicans Rtt109/Vps75 HAT, primary screen, biochemical, ThioGlo CoA-SH fluorescence, plate reader; inhibition, % at 34.9 µM; AID 540336, 2011; Histone acetyltransferase RTT109 (Candida albicans (strain SC5314 / ATCC MYA-2876)), …; purified Rtt109/Vps75, 4 h; 0.16% of 330,000 active;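 active = inhibition of at least 50% in every replicate; inconclusive = best replicate reaches 50% inhibition but some replicates fall short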
Target sequence (Q5AAJ8 whole entry, looked up): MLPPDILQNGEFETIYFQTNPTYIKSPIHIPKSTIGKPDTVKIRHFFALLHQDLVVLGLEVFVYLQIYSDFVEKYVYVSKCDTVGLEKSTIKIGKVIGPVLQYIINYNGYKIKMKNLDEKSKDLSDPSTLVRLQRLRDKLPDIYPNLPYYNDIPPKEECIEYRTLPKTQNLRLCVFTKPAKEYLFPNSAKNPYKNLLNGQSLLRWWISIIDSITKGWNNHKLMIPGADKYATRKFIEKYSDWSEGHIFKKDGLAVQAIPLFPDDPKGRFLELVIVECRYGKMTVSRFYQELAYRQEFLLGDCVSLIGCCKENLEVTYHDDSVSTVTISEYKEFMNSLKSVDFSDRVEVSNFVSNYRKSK
* = called active by the depositor; ? = inconclusive; / = no result given. Most compounds without a hit are left out; they make up all but 3.1% or so of the library.

SMILES	Wnt bcat act	C2C12 statin	MITF TRPM1 HTS	esBAF inh	Rtt109 HAT inh
COc1ccc(OCc2cc(C(=O)N(C)Cc3cc(C)no3)no2)c(Cl)c1	4.1	40.3	46.6	47.7*	-8.7
C[C@@H]1CN([C@H](C)CO)S(=O)(=O)c2ccc(Br)cc2O[C@@H]1CN(C)C(=O)C1CC1	/	9.0	/	1.3	/
COCCNC(=O)C[C@@H]1C=C[C@H](NS(=O)(=O)c2ccc(C)cc2)[C@H](CO)O1	/	2.3	/	-2.2	/
CCc1nnc(NS(=O)(=O)c2ccc(N)cc2)s1	79.0*	-12.6	10.1	-6.5	-5.9
C/C(=N\Nc1ccc(C(=O)O)cc1)c1ccc(Cl)s1	?	-4.4	/	67.0*	-8.2
COc1ccc(C2=Nn3c(nnc3-c3ccccc3F)SC2)cc1OC1CCOC1 (configuration not stated)	0.6	-11.3	-23.6	-19.3	1.3
Cc1ccc(CN(C)C(=O)c2ccc(S(=O)(=O)N3CCCCCC3)cc2)o1	35.6*	6.4	13.0	-2.4	-5.1
O=C(NCCc1ccc(Cl)cc1)c1ccc(Br)s1	18.2	-21.9	?	64.3*	11.9
C[C@H](CO)N1C[C@H](C)[C@@H](CN(C)CC2CCCCC2)OCCCC[C@H](C)Oc2ccc(NC(=O)Nc3ccc4c(c3)OCO4)cc2C1=O	/	69.6*	/	0.4	/
COc1ccc(S(=O)(=O)Nc2ccc3c(c2)[C@@H]2C[C@H](CC(=O)NCC4CC4)O[C@H](CO)[C@@H]2O3)cc1	/	-7.1	/	4.1	/
COc1ccc(S(=O)(=O)Nc2ccc3c(c2)C(=O)N([C@H](C)CO)C[C@@H](C)[C@H](CN(C)C(=O)CCC(F)(F)F)OCCCC[C@@H](C)O3)cc1	/	/	/	9.6	/
Cc1ccsc1C1Nc2ccc3ncccc3c2C2=C1C(=O)CCC2 (configuration not stated)	/	78.6*	-7.1	-7.5	1.7
C[C@@H]1CN([C@@H](C)CO)C(=O)c2cc(NC(=O)CCCN(C)C)ccc2O[C@@H](C)CCCCO[C@H]1CN(C)S(=O)(=O)c1cccs1	/	/	/	-0.6	/
COc1cccc(/C=C/C(=O)NNC(=O)c2ccncc2)c1OC	2.8	-0.2	16.4	4.1	-3.7
NC(=O)c1ccsc1NC(=O)c1cccs1	22.5	-7.2	26.8	46.8*	0.9
Nc1ccc(-c2cc3ccccc3c(=O)o2)cc1	0.2	4.2	-71.8	-49.2	-3.4
CCc1c(C)nc2cc(-c3cccc(Br)c3)[nH]n2c1=O	36.3*	-40.5	/	56.5*	-7.4
Cc1cc(=O)oc2cc(O[C@@H]3O[C@H](CO)[C@@H](O)[C@H](O)[C@H]3O)ccc12	2.0	3.0	-2.8	1.0	0.6
CN(CC(=O)Nc1ccc(F)cc1)C(=O)CSc1nnc(Cc2ccccc2)o1	63.4*	5.5	-11.6	-0.2	1.2
O=C(NNC(=O)c1ccccc1O)c1cccc(Br)c1	-0.5	-1.0	/	45.7*	2.6
O=C(C1CCC1)N1C[C@H]2[C@@H](c3ccccc31)[C@H](CO)N2S(=O)(=O)c1ccccc1	/	1.7	/	-6.0	/
OCc1cn(-c2ccccc2)nc1-c1ccc(-c2nn(-c3ccccc3)cc2CO)cc1	-1.8	/	-3.6	-1.7	-4.9
O=C(c1ccccn1)N1CC[C@@H]2[C@H]1c1cc(-c3ccc(F)cc3)ccc1N[C@@H]2CO	/	-27.8	/	46.8*	/
COc1ccc(S(=O)(=O)Nc2cccc3c2O[C@@H](CN(C)C(=O)NC2CCCCC2)[C@@H](C)CN([C@@H](C)CO)C3=O)cc1	/	-6.4	/	1.5	/
CCCOc1ccc(/C=c2\sc3nc(-c4ccco4)nn3c2=O)cc1OCC	/	98.4*	7.6	-1.8	6.8
CC(=O)c1ccc(OCc2cc(C(=O)N(C)C(C)c3nccs3)no2)cc1 (configuration not stated)	-2.4	-24.6	26.9	53.8*	-7.8
CO[C@H]1CN(C)C(=O)c2cccc(C#N)c2OC[C@@H]2O[C@H](CC[C@H]2OC)CCN(C)C(=O)[C@@H]1C	/	4.9	/	-2.5	/
Cn1c(CCNC(=O)c2ccco2)nc2cc(NC(=O)c3ccco3)ccc21	39.4*	-18.4	/	51.4*	-6.9
